Results published in the supplement of paper PMC10849652.
About 7,900 targets were measured; listed, in parts, are those with a hit and a random draw of the rest. About 0.6% of all pairs of compound and target were hits. A number with no mark means an inactive call.

Compound: c1cn2cc(-c3ccc4cn[nH]c4c3)nc(Nc3ccc(N4CCOCC4)cc3)c2n1 [entospletinib]
Experiment: log2 fold change, soluble protein after heating vs DMSO (PISA); higher = thermal stabilisation; K562 cells, 10 uM, 30 min; active = over 0.2 and 3.5 SD of the protein, either way, in both replicates (recomputed)
Procedure, shortened: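 K562 cells at 2×10^6 cells/mL were given 10 μM compound for 30 min. Aliquots then went through 3 min of heating across 48°C-58°C, were pooled, and were extracted in PBS with 0.5% NP-40 at 4°C, and the supernatant after 21,000xg for 90 min was quantified by TMTpro 16plex LC-MS/MS with channel sums equalised. Thermal stability relative to control samples, from duplicates, is given as log2 fold change.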

Sequence of UniProt Q969S8 (Q969S8 whole entry, looked up): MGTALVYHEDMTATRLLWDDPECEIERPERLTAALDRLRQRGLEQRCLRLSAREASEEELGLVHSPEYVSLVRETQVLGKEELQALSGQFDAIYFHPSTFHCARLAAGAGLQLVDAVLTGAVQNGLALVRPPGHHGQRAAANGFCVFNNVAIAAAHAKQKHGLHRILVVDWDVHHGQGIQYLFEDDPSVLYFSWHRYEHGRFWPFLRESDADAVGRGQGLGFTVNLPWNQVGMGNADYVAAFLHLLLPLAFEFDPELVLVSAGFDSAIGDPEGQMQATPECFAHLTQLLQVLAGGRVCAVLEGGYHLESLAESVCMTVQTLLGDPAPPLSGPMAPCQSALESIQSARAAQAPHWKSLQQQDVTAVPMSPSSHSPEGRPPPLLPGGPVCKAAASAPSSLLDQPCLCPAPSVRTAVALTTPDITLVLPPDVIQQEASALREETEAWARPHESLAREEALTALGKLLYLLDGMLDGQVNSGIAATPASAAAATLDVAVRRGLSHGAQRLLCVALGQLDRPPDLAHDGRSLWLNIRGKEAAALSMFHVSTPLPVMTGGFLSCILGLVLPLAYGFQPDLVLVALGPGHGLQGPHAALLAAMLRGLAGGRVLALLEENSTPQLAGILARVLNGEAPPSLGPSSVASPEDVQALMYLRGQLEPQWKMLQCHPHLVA
Sequence of UniProt Q06546 (Q06546 whole entry, looked up): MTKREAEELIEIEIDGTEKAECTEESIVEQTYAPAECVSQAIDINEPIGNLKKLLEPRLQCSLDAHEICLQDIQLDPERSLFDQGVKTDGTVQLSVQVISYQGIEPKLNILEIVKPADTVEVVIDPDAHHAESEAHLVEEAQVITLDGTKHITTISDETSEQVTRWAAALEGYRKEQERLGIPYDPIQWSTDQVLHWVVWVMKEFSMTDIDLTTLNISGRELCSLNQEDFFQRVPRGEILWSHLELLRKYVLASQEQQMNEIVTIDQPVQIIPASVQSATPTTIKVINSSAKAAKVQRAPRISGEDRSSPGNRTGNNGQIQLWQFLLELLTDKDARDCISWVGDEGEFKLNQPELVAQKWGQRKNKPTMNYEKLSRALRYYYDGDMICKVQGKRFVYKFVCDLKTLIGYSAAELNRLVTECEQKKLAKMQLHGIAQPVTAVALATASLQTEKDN
Sequence of UniProt P78417 (P78417 whole entry, looked up): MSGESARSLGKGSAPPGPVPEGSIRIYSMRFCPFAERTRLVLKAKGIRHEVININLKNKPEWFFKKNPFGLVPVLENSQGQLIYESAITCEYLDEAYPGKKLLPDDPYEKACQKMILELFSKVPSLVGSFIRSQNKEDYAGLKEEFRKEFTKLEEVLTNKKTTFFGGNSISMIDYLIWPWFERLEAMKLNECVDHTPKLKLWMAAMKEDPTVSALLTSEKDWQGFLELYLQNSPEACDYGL
Sequence of UniProt P29084 (P29084 whole entry, looked up): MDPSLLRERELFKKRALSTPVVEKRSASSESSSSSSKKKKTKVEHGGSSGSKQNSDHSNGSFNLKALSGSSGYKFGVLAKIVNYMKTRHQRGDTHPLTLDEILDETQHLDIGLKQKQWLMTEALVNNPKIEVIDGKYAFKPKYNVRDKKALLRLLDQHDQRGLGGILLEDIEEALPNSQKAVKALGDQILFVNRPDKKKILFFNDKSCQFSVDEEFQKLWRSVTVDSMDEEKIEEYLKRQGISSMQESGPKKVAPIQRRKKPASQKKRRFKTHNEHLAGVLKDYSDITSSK
Sequence of UniProt P31150 (P31150 whole entry, looked up): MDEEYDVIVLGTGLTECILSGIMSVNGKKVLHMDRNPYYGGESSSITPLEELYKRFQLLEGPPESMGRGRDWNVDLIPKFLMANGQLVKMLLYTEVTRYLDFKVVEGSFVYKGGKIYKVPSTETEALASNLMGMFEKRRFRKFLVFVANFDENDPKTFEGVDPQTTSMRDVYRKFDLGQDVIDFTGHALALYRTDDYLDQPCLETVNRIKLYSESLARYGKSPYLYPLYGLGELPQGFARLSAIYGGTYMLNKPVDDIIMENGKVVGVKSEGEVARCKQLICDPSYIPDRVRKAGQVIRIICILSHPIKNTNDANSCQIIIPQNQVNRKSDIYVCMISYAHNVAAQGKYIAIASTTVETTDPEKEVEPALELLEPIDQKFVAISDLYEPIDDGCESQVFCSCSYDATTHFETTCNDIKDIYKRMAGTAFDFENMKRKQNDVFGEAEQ
Sequence of UniProt O15228 (O15228 whole entry, looked up): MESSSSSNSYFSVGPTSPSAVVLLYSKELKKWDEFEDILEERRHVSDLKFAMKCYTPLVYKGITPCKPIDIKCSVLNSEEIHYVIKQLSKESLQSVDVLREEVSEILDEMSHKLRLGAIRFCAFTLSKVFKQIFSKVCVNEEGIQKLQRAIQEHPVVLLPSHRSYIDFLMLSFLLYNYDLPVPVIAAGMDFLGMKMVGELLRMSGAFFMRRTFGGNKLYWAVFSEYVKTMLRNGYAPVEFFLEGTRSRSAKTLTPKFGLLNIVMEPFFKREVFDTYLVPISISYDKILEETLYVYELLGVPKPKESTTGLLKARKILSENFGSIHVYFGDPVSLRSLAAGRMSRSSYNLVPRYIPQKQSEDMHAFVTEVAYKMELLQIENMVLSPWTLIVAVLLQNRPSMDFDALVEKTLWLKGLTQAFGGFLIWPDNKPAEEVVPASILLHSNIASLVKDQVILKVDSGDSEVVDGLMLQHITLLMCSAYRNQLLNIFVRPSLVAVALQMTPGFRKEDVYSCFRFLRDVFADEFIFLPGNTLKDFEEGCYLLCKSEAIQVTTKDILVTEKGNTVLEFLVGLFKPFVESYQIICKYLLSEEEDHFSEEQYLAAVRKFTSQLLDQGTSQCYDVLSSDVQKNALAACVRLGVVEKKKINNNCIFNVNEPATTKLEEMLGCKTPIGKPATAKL
Sequence of UniProt P40939 (P40939 whole entry, looked up): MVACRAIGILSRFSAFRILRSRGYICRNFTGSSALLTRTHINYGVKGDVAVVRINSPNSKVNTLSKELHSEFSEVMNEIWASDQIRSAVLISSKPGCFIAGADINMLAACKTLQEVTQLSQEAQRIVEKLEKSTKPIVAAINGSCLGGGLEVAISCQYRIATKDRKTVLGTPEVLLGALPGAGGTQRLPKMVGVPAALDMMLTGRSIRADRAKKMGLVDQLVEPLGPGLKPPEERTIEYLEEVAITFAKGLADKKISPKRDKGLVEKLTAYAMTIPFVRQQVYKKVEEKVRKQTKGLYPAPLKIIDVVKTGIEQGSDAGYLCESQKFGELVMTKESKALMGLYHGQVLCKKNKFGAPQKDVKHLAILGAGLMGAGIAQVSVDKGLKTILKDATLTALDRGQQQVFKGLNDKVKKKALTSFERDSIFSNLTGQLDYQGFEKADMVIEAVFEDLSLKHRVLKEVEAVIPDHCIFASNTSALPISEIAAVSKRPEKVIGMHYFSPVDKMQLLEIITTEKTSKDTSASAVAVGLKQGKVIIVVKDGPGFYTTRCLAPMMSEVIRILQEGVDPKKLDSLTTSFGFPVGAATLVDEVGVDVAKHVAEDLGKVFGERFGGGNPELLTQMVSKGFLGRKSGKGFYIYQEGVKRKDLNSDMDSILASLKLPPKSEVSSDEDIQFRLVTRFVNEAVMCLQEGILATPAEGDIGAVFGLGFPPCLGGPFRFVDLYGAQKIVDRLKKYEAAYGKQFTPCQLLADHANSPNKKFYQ
Sequence of UniProt P15976 (P15976 whole entry, looked up): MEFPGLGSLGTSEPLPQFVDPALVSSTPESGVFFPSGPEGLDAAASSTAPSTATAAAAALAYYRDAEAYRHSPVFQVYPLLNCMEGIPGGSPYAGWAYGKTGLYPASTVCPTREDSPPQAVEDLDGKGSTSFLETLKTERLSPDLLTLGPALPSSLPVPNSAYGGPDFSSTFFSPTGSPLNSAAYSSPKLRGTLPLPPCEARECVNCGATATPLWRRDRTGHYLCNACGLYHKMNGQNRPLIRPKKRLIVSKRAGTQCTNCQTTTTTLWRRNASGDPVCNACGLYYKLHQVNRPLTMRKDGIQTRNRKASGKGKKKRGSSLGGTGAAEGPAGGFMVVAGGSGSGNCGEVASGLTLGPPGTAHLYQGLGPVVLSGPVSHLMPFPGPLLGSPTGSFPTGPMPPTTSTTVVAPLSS
Sequence of UniProt P50213 (P50213 whole entry, looked up): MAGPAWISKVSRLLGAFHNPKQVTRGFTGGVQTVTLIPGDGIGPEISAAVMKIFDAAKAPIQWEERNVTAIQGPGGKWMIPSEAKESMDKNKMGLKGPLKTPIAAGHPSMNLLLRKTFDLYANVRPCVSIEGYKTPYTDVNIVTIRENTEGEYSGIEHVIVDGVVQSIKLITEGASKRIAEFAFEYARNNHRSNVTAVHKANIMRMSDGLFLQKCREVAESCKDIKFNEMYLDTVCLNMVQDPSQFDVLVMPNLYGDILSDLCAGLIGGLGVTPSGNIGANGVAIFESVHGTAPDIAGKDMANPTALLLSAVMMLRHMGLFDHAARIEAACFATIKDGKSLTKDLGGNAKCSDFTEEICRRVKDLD
Sequence of UniProt O43427 (O43427 whole entry, looked up): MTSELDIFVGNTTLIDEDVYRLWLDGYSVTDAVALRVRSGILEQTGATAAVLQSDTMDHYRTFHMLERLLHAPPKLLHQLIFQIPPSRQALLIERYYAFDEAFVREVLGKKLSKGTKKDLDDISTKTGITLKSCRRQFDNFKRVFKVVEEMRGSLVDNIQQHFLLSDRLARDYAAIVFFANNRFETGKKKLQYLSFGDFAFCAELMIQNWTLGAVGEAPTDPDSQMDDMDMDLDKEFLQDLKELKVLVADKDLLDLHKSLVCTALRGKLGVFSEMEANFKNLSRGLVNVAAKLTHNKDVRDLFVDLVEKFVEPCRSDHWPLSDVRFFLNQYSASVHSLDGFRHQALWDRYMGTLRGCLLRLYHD
Sequence of UniProt O60725 (O60725 whole entry, looked up): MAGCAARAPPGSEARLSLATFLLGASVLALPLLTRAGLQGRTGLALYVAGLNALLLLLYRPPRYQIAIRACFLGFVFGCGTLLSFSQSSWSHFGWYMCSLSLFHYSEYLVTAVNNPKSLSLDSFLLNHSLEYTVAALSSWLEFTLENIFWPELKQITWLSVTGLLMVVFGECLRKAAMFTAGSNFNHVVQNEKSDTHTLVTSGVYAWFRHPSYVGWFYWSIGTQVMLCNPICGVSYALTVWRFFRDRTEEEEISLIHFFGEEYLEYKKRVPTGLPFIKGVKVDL

Row | Target | log2 fold change
1 | HHEX (UniProt Q03014) | -0.076
2 | FHOD1 (UniProt Q9Y613) | 0.209
3 | GLUL (UniProt P15104) | -0.019
4 | HADHA (UniProt P40939) | 0.01
5 | GATA1 (UniProt P15976) | 0.102
6 | HPCAL1 (UniProt P37235) | 0.023
7 | FDXR isoform 7 (UniProt P22570) | -0.032
8 | FBXO3 (UniProt Q9UK99) | 0.013
9 | IFI30 (UniProt P13284) | -0.032
10 | GNB2 (UniProt P62879) | 0.038
11 | FAM91A1 (UniProt Q658Y4) | 0.009
12 | GCC2 (UniProt Q8IWJ2) | 0.144
13 | HNRNPUL2 (UniProt Q1KMD3) | 0.007
14 | HIST2H3A (UniProt Q71DI3) | -0.078
15 | GPS2 (UniProt Q13227) | 0.058
16 | H1FX (UniProt Q92522) | 0.02
17 | IFITM3 (UniProt Q01628) | 0.034
18 | HIKESHI (UniProt Q53FT3) | 0.088
19 | HEATR5B (UniProt Q9P2D3) | -0.025
20 | FKBP7 (UniProt Q9Y680) | -0.012
21 | HADHB (UniProt P55084) | 0.006
22 | IDH3A (UniProt P50213) | -0.024

Row | Target | log2 fold change
23 | HMGCR isoform 3 (UniProt P04035) | -0.29
24 | GSTO1 (UniProt P78417) | -0.046
25 | HNRNPC isoform 2 (UniProt P07910) | 0.274
26 | GALNT1 (UniProt Q10472) | 0.01
27 | GPKOW (UniProt Q92917) | -0.025
28 | HK2 (UniProt P52789) | -0.54 (active)
29 | GABPA (UniProt Q06546) | -0.01
30 | ICAM1 (UniProt P05362) | -0.007
31 | GIGYF2 (UniProt Q6Y7W6) | -0.02
32 | FRA10AC1 isoform 3 (UniProt Q70Z53) | -0.003
33 | IDI1 isoform 2 (UniProt Q13907) | 0.066
34 | FIS1 (UniProt Q9Y3D6) | 0.038
35 | HDAC10 (UniProt Q969S8) | 0.058
36 | FIBP (UniProt O43427) | 0.455
37 | GTF2H3 (UniProt Q13889) | 0.087
38 | GTF2A2 (UniProt P52657) | 0.014
39 | GLS (UniProt O94925) | 0.022
40 | FBXO6 (UniProt Q9NRD1) | -0.055
41 | GSK3A (UniProt P49840) | -0.028
42 | GTF2E2 (UniProt P29084) | -0.011
43 | FANCD2 isoform 1 (UniProt Q9BXW9) | 0.002
44 | GOLPH3 (UniProt Q9H4A6) | -0.016

Row | Target | log2 fold change
45 | GNPAT (UniProt O15228) | 0.003
46 | HDDC2 (UniProt Q7Z4H3) | -0.001
47 | FDFT1 (UniProt P37268) | -0.019
48 | GLA (UniProt P06280) | 0.017
49 | GNL1 (UniProt P36915) | 0.028
50 | HBZ, A0A494C057 | -0.048
51 | FOXK1 (UniProt P85037) | 0.262
52 | GLYR1 (UniProt Q49A26) | 0.041
53 | GLCCI1 (UniProt Q86VQ1) | 0.007
54 | GTF3C4 (UniProt Q9UKN8) | -0.052
55 | GALNT11 (UniProt Q8NCW6) | -0.159
56 | GSR (UniProt P00390) | -0.047
57 | GLUD2 (UniProt P49448) | 0.14
58 | FEN1 (UniProt P39748) | -0.051
59 | GDI1 (UniProt P31150) | 0.032
60 | HAUS4 (UniProt Q9H6D7) | 0.147
61 | GYG1 (UniProt P46976) | 0.643 (active)
62 | GALK1 isoform 2 (UniProt P51570) | -0.103
63 | ICMT (UniProt O60725) | 0.303
64 | HEXA (UniProt P06865) | 0
